# Screening results: PubChem BioAssay, several laboratories
# In the library only some 4.7% were active in any assay of this set; here they are far more common.
# tim10-1 inh – growth inhibitors of tim10-1 mutant yeast, primary screen, luminescence, uHTS; S. cerevisiae tim10-1 ts strain growth, BacTiter-Glo, 24 h; inhibition, % at 20 µM; 330,000 compounds, 2.2% hits;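 active = inhibition of at least 40%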;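 note: mutant grown at 25 °C; 0% = DMSO wells with yeast and 100% = wells holding no yeast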
# Calb FLC – C. albicans growth inhibition with fluconazole, primary screen, CaCi-2 strain, Alamar Blue fluorescence | C. albicans CaCi-2 (fluconazole-resistant clinical isolate) + fluconazole, 48 h | growth inhibition, % (concentration not given with the values) | 300,000 compounds, 0.57% hits | AID 1979, 2009;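 active = growth inhibition above about 58% in most replicates, limit read from the data, passing the limit was not always enough; inconclusive = exactly half the replicates above a set limit; inactive = most replicates below a set limit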;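 note: all wells also contain fluconazole at 8 µg/ml as a sub-toxic cotreatment; 0% = median of DMSO wells and 100% = median of geldanamycin control wells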
# SKKanGAS inh – S. pyogenes SKKanGAS growth inhibitors in kanamycin, primary screen, streptokinase expression inhibitor project, SKKanGAS strain, BacTiter-Glo luminescence; AID 1662, 2009; 300,000 compounds, 1.3% hits; 6 h; inhibition, % at 7.5 µM;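 active = mean replicate score, as percent of positive control median, at least 50; inconclusive = mean below 50 but one replicate at or above 50; inactive = mean and every replicate below 50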;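 note: strain carries kanamycin resistance gene driven by streptokinase promoter and grows in 40 µg/ml kanamycin; loss of luminescence reflects streptokinase promoter inhibition or plain growth inhibition; 0% = median of DMSO wells and 100% = positive control at its reference dose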
# PfHsp90 set2 – growth inhibition of PfHsp90-expressing yeast, primary screen, antimalarial PfHsp90 inhibitor project, S. cerevisiae, BacTiter-Glo luminescence, single point, set 2 | BacTiter-Glo ATP, 48 h; yeast lacking PDR1 and PDR3 efflux regulators | inhibition, % at 9.4 µM | 310,000 compounds, 0.32% hits | AID 504621, 2011;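 active = every replicate shows inhibition above about 80%, whatever the replicate mean, limit read from the data; inconclusive = mean inhibition reaches the set limit but some replicate falls short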;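 note: 0% = DMSO neutral controls and 100% = 20 µM radicicol positive controls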
# TIM10 inh – growth inhibitors of isogenic TIM10 control yeast, primary screen, counter-screen for tim10-1 yeast inhibitor project, luminescence, uHTS | AID 463195, 2010 | 330,000 compounds, 1.4% hits | inhibition, % at 10 µM | S. cerevisiae TIM10 strain growth, BacTiter-Glo luminescence, 24 h;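 active = inhibition of 40% or more at the single tested concentration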;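 note: wild-type TIM10 isogenic control strain grown at permissive 25 °C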
# tim23-1 inh – growth inhibitors of tim23-1 mutant yeast, primary screen, luminescence, uHTS | S. cerevisiae tim23-1 growth, BacTiter-Glo luminescence, 24 h | inhibition, % at 20 µM | 330,000 compounds, 1.3% hits | AID 463212, 2010;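 active = growth inhibition of the mutant yeast at or above 50%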;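 note: temperature-sensitive mutant grown at 25 °C; plate controls were DMSO-treated mutant yeast for no effect and medium wells lacking yeast for full effect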
# * hit, by the source's call; ? = inconclusive; / = no result given.
SMILES,tim10-1 inh,Calb FLC,SKKanGAS inh,PfHsp90 set2,TIM10 inh,tim23-1 inh
O=C1N/C(=N\N=C\c2ccccn2)SC1Cc1cccc(SC(F)F)c1 (stereo unspecified),28,?,94*,19,9,-11
COc1cccc(NC(=O)c2ccc3nc(C)sc3c2)c1,-16,99*,-6,2,-15,10
S=C1Cc2ccccc2N1,/,63,?,107*,/,/
O=C(c1ccccc1)c1c2c(cc3sc4ccccc4[n+]13)-c1cccc3cccc-2c13,/,/,/,-25,/,/
Cc1nn(-c2ccccc2)c(C)c1-c1nnc(-c2c(C)nn(-c3ccccc3)c2C)o1,-13,-2,57*,-8,-24,-8
COc1ccc(C2/C=C\CN(C(=O)c3ccccc3)CC(=O)N2Cc2ccc(F)cc2)cc1 (stereo unspecified),15,2,68*,11,6,24
Brc1ccc(/C=C/C=N/Nc2nc3ccccc3s2)cc1,15,99*,11,/,8,-4
C=C(C)COc1ccc(-c2nc(N)ncc2-c2ccc(Cl)cc2)c(O)c1,-13,-5,99*,-18,-5,25
CC1=Nc2ccccc2/C1=C/c1sc(=N)n(-c2nccs2)c1O,1,-2,98*,13,29,25
O=c1c2cc(Cl)ccc2nc(-c2ccccc2Cl)n1O,12,-5,17,0,-9,-7
CC(C)CN(C(=O)COC(=O)CNC(=O)c1ccccc1F)C1CCS(=O)(=O)C1 (stereo unspecified),1,107*,8,10,-5,16
Nc1cc(C(=O)OCC(=O)NCCNC(=O)COC(=O)c2ccc(Cl)c(N)c2)ccc1Cl,0,0,-7,11,5,-9
COc1ccc(CCN2Cc3c(N)cccc3C2=O)cc1OC,1,0,3,9,6,25
Cc1cccn2c(Nc3ccccc3)c(-c3ccccn3)nc12,-8,-8,68*,-26,4,-37
O=C(NCCCO)/C(=C\c1ccco1)NC(=O)c1ccco1,5,2,-7,-6,-11,6
C/C(=N/NC(=O)CNC(=O)C(c1ccccc1)c1ccccc1)c1ccco1,-12,-6,55*,6,5,-24
CCOc1ccc(/C=N/NC(=O)c2csc(C)c2C)c(OCC)c1,5,-5,-5,5,-13,6
Cc1nn(-c2ccccc2)c(C)c1C(=O)OC/C(O)=C(\C#N)c1nc2ccccc2[nH]1,15,82*,22,/,13,13
Cc1ccc(C(=O)N2CCN(c3cccc(C)c3C)CC2)cc1S(=O)(=O)N1CCOCC1,14,/,/,-20,10,23
Cc1ccc(C2(c3noc(CN4CCC(c5ccncc5)CC4)n3)CCCC2)cc1,28,119*,8,10,37,3
COc1ccccc1NC(=O)CN1CCN(c2ccccc2OC)CC1,26,63*,4,-14,20,-4
CC(=O)NNc1nc(-c2ccccc2)c2cc(Br)ccc2n1,10,-15,0,/,11,-24
Cc1cccc(N/N=C(\C=N\N)C(=O)c2ccc(Br)cc2)c1,32,-7,32,/,31,7
COc1ccc(/C=C2\Sc3ccc(C(=O)NCCN4CCCCCC4)cc3N(C)C2=O)cc1,18,4,20,2,13,25
O=C(NC12CC3CC(CC(C3)C1)C2)c1cccnc1Cl,1,2,0,2,9,11
SMILES,tim10-1 inh,Calb FLC,SKKanGAS inh,PfHsp90 set2,TIM10 inh,tim23-1 inh
C[C@H](CO)N1C[C@H](C)[C@@H](CN(C)C(=O)NC2CCCCC2)Oc2ccc(NC(=O)C3CC3)cc2C1=O,/,/,/,-1,/,/
CCCC(=O)NC(=S)Nc1ccc(N2CCOCC2)c(Cl)c1,29,7,5,-19,13,5
O=C(COc1ccccc1/C=C1\SC(=S)NC1=O)Nc1ccc(F)cc1,4,/,/,10,-10,23
O=C(CN1C(=O)/C(=C/c2ccccc2)SC1=S)NNC(=O)c1ccccc1O,0,84*,33,9,-5,-35
COc1cc(OC)c(C#N)c(S(=O)(=O)Cc2ccccc2)c1,18,/,-1,2,0,15
O=C(Nc1ccc([N+](=O)[O-])cc1)Nc1nc(-c2ccc(Cl)s2)cs1,/,-13,79*,1,/,/
O=C(N/C(=C\c1ccco1)C(=O)N1CCCC1CO)c1ccccc1 (stereo unspecified),10,-4,-2,10,1,17
CC(=O)N1c2ccccc2Sc2ccccc21,-6,-1,0,-9,-13,-4
NC(=O)N/N=C/c1cn(-c2ccccc2)nc1-c1cccs1,25,31,7,16,30,30
CN(C)c1ccc(C(O)Cc2nc3ccccc3n2C)cc1 (stereo unspecified),3,-41,2,41,-11,18
COc1cc(OC)cc(-c2c(C#Cc3ccsc3)c3cc(-c4cc(F)cc(F)c4)ccc3n2C)c1,7,/,/,-3,0,13
COc1cccc(C(=O)OCC(=O)NCCC2=CCCCC2)c1,-1,/,/,/,-23,18
CCCCn1c(N)c(N(CC(C)C)C(=O)c2cc3ccccc3cc2OC)c(=O)[nH]c1=O,/,/,/,-24,/,/
O=c1c2ccccc2sn1-c1cc(S(=O)(=O)N2CCOCC2)ccc1N1CCCC1,25,3,85*,-15,8,10
O=C(NC(=S)NCc1ccco1)c1ccc([N+](=O)[O-])cc1,24,/,/,-9,11,48
Cc1cccc(N2CCN(C(=O)c3cn(C)c(=O)c4c3c3ccccc3n4C)CC2)c1C,31,57*,11,-23,1,15
CC(Oc1ccc(F)cc1)C(=O)N(CCC1=CCCCC1)c1c(N)n(Cc2ccccc2)c(=O)[nH]c1=O (stereo unspecified),12,35,0,/,2,10
CC(C)(C)C1=CC(O)(c2ccccc2)C=C(C(C)(C)C)C1=O,27,-4,7,-1,17,31
Cc1ccc(C)c(NS(=O)(=O)c2cc(C(=O)NCc3ccccn3)ccc2C)c1,29,-2,1,2,20,35
Cc1ccc2c(c1)=C(c1sc(N(C)c3ccc(O)cc3)nc1O)C(=O)N=2,-25,-2,80*,-2,-24,-28
Cc1cccc(C)c1NC(=O)CSCc1cccc(CSCC(=O)Nc2c(C)cccc2C)n1,12,1,8,10,10,-5
Cc1cccc(C)c1NC(=O)CN(C)CC(=O)Nc1sc2c(c1C(N)=O)CCC2,-5,5,50*,-12,6,11
CCOc1ccc(NS(=O)(=O)c2cc(NC(=O)c3ccc(C)cc3)ccc2Cl)cc1,9,0,60*,-7,8,10
O=C(NNC1=Nc2ccccc2SC1)c1ccc(F)cc1,28,2,69*,-11,-1,24
